Most compounds without a hit are left out; they make up all but 2.4% or so of the library.
D2 ag-1: Beta-Arrestin HTS for Positive Allosteric Modulators of the Human D2 Dopamine Receptor: Agonists; D(2) dopamine receptor (Homo sapiens), P14416; DiscoveRx PathHunter D2 beta-arrestin, luminescence, 90 min; 100% = 57 uM dopamine signal; activation, % (concentration not given with the values); 360,000 compounds, 0.084% hits; AID 624465, 2012; in the data active = activation above about 40%; inconclusive = between about 15% and that limit
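DiscoveRx PathHunter D2 beta-arrestin cells (2,100/well) attached overnight, then compound-stimulated 90 min at 37 C in HBSS/10 mM HEPES/0.1% Tween-20 buffer; beta-galactosidase complementation read by luminescence after 1 h at ambient temperature. Dopamine 57 uM final (EC100) as control.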
D2 ag-2: HTS Assay for Allosteric Agonists of the Human D2 Dopamine Receptor: Primary Screen for Agonists; D(2) dopamine receptor (Homo sapiens), P14416; HEK293 T-REx D2 cells, calcium flux agonist mode; activation, % at 2 µM; 340,000 compounds, 0.53% hits; AID 485358, 2010;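 active = activation over 3 SD above normal in the single-dose calcium agonist read, cut at about 30% in these data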
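HEK293 Trex D2 cells, tetracycline-induced, o/n 30 C 5% CO2; no-wash Ca dye, RT 30–90 min; 10-cycle baseline, 23 nl cpd added, kinetic Ca read 180 s; agonist hits = positive Ca response.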
D2 antagonist: HTS Assay for Allosteric Antagonists of the Human D2 Dopamine Receptor: Primary Screen for Antagonists; HEK293 TREx D2 cells, calcium flux, dopamine EC80; inhibition, % at 10 µM; 340,000 compounds, 2% hits; AID 485344, 2010; in the data active = inhibition above about 30%; inactive = below that, where a call was filed
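Calcium flux kinetic readout in an inducible HEK293 TREx D2 line plated overnight at 30 C. After 180 s compound exposure, an EC80 dopamine challenge follows with another 180 s kinetic read to detect antagonism.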
D2 PAM-1: HTS Assay for Positive Allosteric Modulators of the Human D2 Dopamine Receptor: Primary Screen for Potentiators; D(2) dopamine receptor (Homo sapiens), P14416; HEK293 T-REx D2, calcium flux, EC20 dopamine potentiation; potentiation, % at 10 µM; 340,000 compounds, 0.34% hits;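 active = potentiation over 3 SD above the plate norm, cut at about 30% in these data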
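Cells plated with tetracycline inducer and held overnight at 30 C; calcium dye loaded 30–90 min at room temperature; baseline taken, compound added and read 180 s; EC20 dopamine then added and read 180 s.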
D2 PAM-2: Beta-Arrestin HTS for Positive Allosteric Modulators of the Human D2 Dopamine Receptor: Potentiators; 360,000 compounds, 0.23% hits; AID 624464, 2012; DiscoveRx D2 beta-arrestin cells, luminescence, 90 min; 100% = 57 uM dopamine signal; potentiation, % (test concentration not listed); D(2) dopamine receptor (Homo sapiens), P14416; in the data active = potentiation above about 50%; inconclusive = mostly about 30% to 49%
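PathHunter beta-arrestin assay in DiscoveRx D2 cells. Compounds were added with an EC20 of dopamine (50 nM final) for 90 min at 37 deg C. Luminescence was read 1 h after detection reagent, with 57 uM dopamine as the EC100 control.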
D3 ag: qHTS of D3 Dopamine Receptor Agonist: D3 Dopamine Receptor B-arrestin Agonist Confirmatory Assay; Potency, µM (highest dose often 76.9 µM), most hits filed as activators; DiscoveRx D3 beta-arrestin cells, luminescence, 90 min; shares compounds with D2 ag-2; 2,300 compounds, 4% hits; also: nearly all actives have a fitted effect of over 70% in size
Target sequence (P35462 whole entry, looked up): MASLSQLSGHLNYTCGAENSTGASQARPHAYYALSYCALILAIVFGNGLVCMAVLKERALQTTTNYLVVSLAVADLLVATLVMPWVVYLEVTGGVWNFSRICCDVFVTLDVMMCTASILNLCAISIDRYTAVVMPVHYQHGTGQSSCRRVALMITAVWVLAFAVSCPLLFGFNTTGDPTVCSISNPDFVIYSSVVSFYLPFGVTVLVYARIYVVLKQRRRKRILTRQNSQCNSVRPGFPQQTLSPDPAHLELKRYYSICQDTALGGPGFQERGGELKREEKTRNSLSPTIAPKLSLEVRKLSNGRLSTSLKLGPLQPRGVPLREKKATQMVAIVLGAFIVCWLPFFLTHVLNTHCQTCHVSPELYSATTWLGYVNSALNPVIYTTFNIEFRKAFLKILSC
D2 ag-3: qHTS of D3 Dopamine Receptor Agonist: D2 Dopamine Receptor B-arrestin Agonist Counterscreen | shares compounds with D2 ag-2 | 2,300 compounds, 5.9% hits | DiscoveRx PathHunter D2 beta-arrestin, luminescence, 90 min; response scale: percent relative to full dopamine signal | AID 720507, 2013 | Potency, µM (highest dose often 76.9 µM), usual class: activators; also: nearly all actives have a fitted effect of over 70% in size
Numbers stand for hits; 0 = inactive; ? = inconclusive; - = no result shown. Unless noted, calls follow the shape of the dose curve; as a rule, active = well fitted activation curve with a large enough effect; inconclusive = small, poorly fitted or top-dose-only effect; inactive = flat fitted curve, though single readings scatter.

SMILES | D2 ag-1 | D2 ag-2 | D2 antagonist | D2 PAM-1 | D2 PAM-2 | D3 ag | D2 ag-3
C=CCn1c(SCC(=O)NCC(c2ccccc2)N(C)C)nnc1C1CCCCC1 (stereo not given) | 0 | 0 | 0 | 0 | 0 | 0 | 0
COc1ccc(-c2cc(C(=O)NCCc3ccc(OC)c(OC)c3)c3ccccc3n2)cc1 | - | 0 | - | 0 | - | - | -
N#Cc1cccc(NC(=O)CCN2C(=O)C3CCCCC3C2=O)c1 (stereo not given) | 0 | - | - | - | 0 | - | -
Cn1c(N)c(C(=O)CSc2nnc(-c3cccs3)n2C2CC2)c(=O)[nH]c1=O | ? | 76.9 | 0 | 0 | 0 | 0 | 0
CNc1ncnc2c1cnn2-c1ccc(C)c(C)c1 | - | - | - | 0 | - | - | -
Cc1cc(C)n(CCCNC(=O)C2CCC(=O)N(CCc3ccc(Cl)cc3)C2)n1 (stereo not given) | 0 | 0 | 0 | 0 | 0 | - | -
Cn1cnc(C(=O)N2CCN(c3ccccc3)CC2)c1C(=O)N1CCN(c2ccccc2)CC1 | 0 | 0 | 0 | 0 | 0 | 0 | 0
COc1ccc(S(=O)(=O)Nc2ccccc2OC)cc1NC(=O)Cc1cccs1 | 0 | 0 | 0 | 0 | 0 | - | -
COc1ccccc1/C=C/c1nc2ccccc2n1C(C)C | - | 0 | - | 0 | - | - | -
CCc1cc(=O)n2c([nH]c3ccccc32)c1C#N | 0 | - | 0 | 0 | 0 | - | -
CN1c2ccccc2C(C)(C)[C@]12C=Cc1cc(O)ccc1O2 | 0 | 0 | 0 | 0 | 0 | - | -
CCOC(=O)C1CCCN(C(=O)Cn2nc(C)n3c(cc4c(OC)cccc43)c2=O)C1 (stereo not given) | ? | 0 | 0 | 0 | 0 | ? | 0
Fc1ccc(NC(=S)N2CCCC(c3ccccc3)=N2)cc1 | 0 | 0 | 0 | 0 | 0 | 0 | 0
CCOc1ccc2nc(N(CCCN(C)C)C(=O)c3ccc(S(=O)(=O)N4CCCC4)cc3)sc2c1 | 0 | 0 | 31.5 | 0 | 0 | 0 | 0
COc1cc(OC)cc(-c2c(-c3cccs3)c3cc(-c4ccc(N(C)C)nc4)ccc3n2C)c1 | 0 | 0 | 0 | 0 | 0 | 0 | 0
CCN(CC(=O)Nc1ccccc1C(F)(F)F)C(=O)c1ccccc1Sc1ccccc1C#N | 0 | 0 | 0 | 0 | 0 | 0 | 0
O=C(CCN1CCN(c2ccccc2F)CC1)Nc1ccccc1Cl | 0 | 70 | 88 | 0 | 0 | 0 | 0
Cc1cccc(-n2c(C)cc(C(=O)C(=O)Nc3ccccc3F)c2C)c1C | - | 0 | - | - | - | - | -
CN(C(=O)c1ccc(NC(=O)Cc2cccc(NC(=O)C3CCN(C(=O)C4CC4)CC3)c2)cc1)C1CCCC1 | 0 | 0 | 0 | 0 | 0 | 0 | 0
COc1ccccc1NS(=O)(=O)c1ccc(NC(=O)c2nc3nc(C)cc(C(F)F)n3n2)cc1 | 0 | 0 | 38.6 | 0 | 0 | 0 | 0
COc1ccc(C(c2nnnn2C2CCCC2)N2CCc3ccccc3C2)cc1OC (stereo not given) | 0 | 0 | 0 | 0 | 0 | - | -
S=C(Nc1ccccc1)N1CCN(c2ccccn2)CC1 | 0 | 45 | 0 | 0 | 0 | 0 | 0
COc1cc(C(=S)N2CCOCC2)cc(OC)c1OC(=O)c1ccc(C)cc1 | 0 | 0 | 0 | 0 | 0 | 0 | 0
O=C(CCNC(=O)c1ccc(Cl)cc1)NCCCN1CCOCC1 | 0 | 0 | 0 | 0 | 0 | 0 | 0
COc1ccc(CNC(=O)C2Cc3c(-c4cccc(F)c4)ccnc3O2)cc1OC (stereo not given) | 0 | - | - | - | 0 | - | -
SMILES | D2 ag-1 | D2 ag-2 | D2 antagonist | D2 PAM-1 | D2 PAM-2 | D3 ag | D2 ag-3
COc1ccccc1C(=O)NCCC(=O)NCCC12CC3CC(CC(C3)C1)C2 | 0 | 0 | 0 | 0 | 0 | - | -
O=C(CSc1ccc2nnc(-c3ccncc3)n2n1)NCC1CCCO1 (stereo not given) | 0 | 0 | 0 | 0 | 0 | 0 | 0
CC1CCN(c2nn3c(=O)c(C(=O)NC(C)C)cnc3s2)CC1 | - | 0 | - | 0 | - | - | -
N/C(=N/OC(=O)c1cccc([N+](=O)[O-])c1)c1cccc([N+](=O)[O-])c1 | ? | 0 | 0 | 0 | ? | - | -
CCOc1ncccc1C(=O)N1CCN(Cc2ccc3c(c2)OCO3)CC1 | 60 | 80 | 75 | 0 | 0 | ? | 2.8µM
O=C(COc1ccccc1)NCC(c1ccco1)N1CCN(c2ccccc2)CC1 (stereo not given) | 0 | 0 | 0 | 0 | 0 | 0 | 0
CN(C)S(=O)(=O)c1cccc(CNCC2COc3ccccc3O2)c1 (stereo not given) | 0 | 76.9 | 105.6 | 0 | 0 | ? | 0
COc1ccc(CN2CCN(C(=O)c3ccc(S(=O)(=O)N4CCCCCC4)cc3)CC2)cc1 | 0 | - | - | - | 0 | 0 | 0
O=C(NCCN1CCN(c2ccccc2)CC1)Nc1ccccc1Cl | 0 | 63.5 | 34.6 | 0 | 0 | ? | 0
CCOc1ccccc1NC(=O)CN1CCc2ccccc2C1 | 0 | 0 | 0 | 0 | 0 | - | -
O=c1/c(=C\c2cc([N+](=O)[O-])cc([N+](=O)[O-])c2O)sc2nc3ccccc3n12 | 0 | 0 | 31 | 0 | 0 | 0 | 0
COc1cc(NC(=O)NCCN2CCN(c3ccccc3)CC2)cc(OC)c1OC | 0 | 75.0 | 76.0 | 0 | 0 | 0 | ?
COc1ccc(OC)c(NC(=O)CCN2CCN(c3ccccc3)CC2)c1 | ? | 87 | 80 | 0 | 0 | ? | ?
O=C(N/C(=C\c1ccc(Br)cc1)C(=O)N1CCOCC1)c1ccc(Br)o1 | 0 | 0 | 0 | - | 0 | - | -
Nc1nc(CSc2nnnn2-c2ccccc2)nc(N2CCCc3ccccc32)n1 | 0 | 0 | 0 | 0 | 0 | - | -
Nc1nc(CN2CCN(c3ccccc3F)CC2)nc(Nc2ccc3c(c2)OCCO3)n1 | ? | 72.1 | 54.0 | 0 | 0 | 0 | ?
Cc1cc(C)c(NC(=O)c2sc3nc4c(cc3c2N)C(=O)CC(C)(C)C4)c(C)c1 | 0 | 44 | 0 | 0 | 0 | 0 | 0
CC(=O)Nc1ccc(S(=O)(=O)NCCC(=O)NCCOc2ccccc2)cc1 | 0 | 0 | 0 | 0 | 0 | 0 | 0
CCCCC(=NCCc1c(C)[nH]c2ccccc12)C1=C(O)CC(c2ccccc2)CC1=O (stereo not given) | 0 | 0 | 0 | - | 0 | 0 | 0
Cc1ccc(CC(=O)Nc2c(C(=O)N3CCN(c4ccccc4)CC3)oc3ccccc23)cc1 | - | 0 | - | 0 | - | - | -
CCOc1ccc(NC(=O)c2ccc(-c3cccc(Cl)c3C)o2)cc1 | - | 0 | - | 0 | - | - | -

Screening data: PubChem, National Center for Advancing Translational Sciences (NCATS)
